Results from PubChem BioAssay.
Where “and” joins values, the source holds several entries; their conditions need not be identical. Equal values may be shown once. Calls of active or inactive are those of the source. Unless noted, no rule for the calls is given here.

Key:
[1] = HepG2 liver cancer cell viability effects, profiling panel, resazurin fluorescence, 24 h, PK04 Diversity Set (AID 1172); conditions: higher = more signal; also: test concentration not given here
[2] = basal S. cerevisiae growth modulation, no modifier, primary screen, OD600, strain BY4716, 24 h, basal condition (AID 1173); conditions: OD600, 24 h, higher = more signal, called active from +8 up or from −8 down
[3] = MM1S myeloma cell viability, profiling panel, resazurin fluorescence, basal, 24 h, PK04 Diversity Set (AID 1174); conditions: higher = more signal, called active from +8 up or from −8 down;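 also: MM1S multiple myeloma cell line; test concentration not given here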
[4] = molecular target: Dihydroorotate dehydrogenase (quinone), mitochondrial (Plasmodium falciparum (isolate 3D7)) (UniProt Q08210); experiment: PfDHODH enzyme inhibitors, primary screen, biochemical, C-terminal His tag, absorbance 600 nm (AID 1175); conditions: DCIP absorbance 600 nm, higher = more signal, called active from +8 up or from −8 down;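 also: recombinant parasite enzyme with a five histidine tag at its C terminus; test concentration not given here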
Chain of Dihydroorotate dehydrogenase (quinone), mitochondrial (Plasmodium falciparum (isolate 3D7)) (Q08210 whole entry, looked up): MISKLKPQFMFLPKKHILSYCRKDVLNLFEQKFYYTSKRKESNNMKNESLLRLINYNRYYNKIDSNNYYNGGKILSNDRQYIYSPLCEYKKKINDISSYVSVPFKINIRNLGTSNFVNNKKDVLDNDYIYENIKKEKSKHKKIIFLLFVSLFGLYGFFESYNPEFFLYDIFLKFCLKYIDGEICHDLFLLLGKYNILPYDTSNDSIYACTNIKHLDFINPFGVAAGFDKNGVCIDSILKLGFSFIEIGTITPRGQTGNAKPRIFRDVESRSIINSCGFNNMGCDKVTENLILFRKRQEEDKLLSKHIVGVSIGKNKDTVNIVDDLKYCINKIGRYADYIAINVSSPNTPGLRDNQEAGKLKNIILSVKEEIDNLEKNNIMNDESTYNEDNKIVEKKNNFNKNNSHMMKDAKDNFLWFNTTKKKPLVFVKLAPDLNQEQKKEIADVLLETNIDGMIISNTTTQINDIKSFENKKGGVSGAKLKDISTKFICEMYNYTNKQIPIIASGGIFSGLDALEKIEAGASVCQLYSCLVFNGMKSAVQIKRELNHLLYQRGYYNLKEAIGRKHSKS

[5] = P. aeruginosa biofilm formation inhibitors, primary screen, strain PAO1, LB-PBS medium, absorbance 600 nm (AID 1176); also: test concentration not given here; conditions: P. aeruginosa PAO1 growth/biofilm, A600, 12 h; higher = more signal
[6] = S. cerevisiae RM11-1a growth modifiers, primary screen, strain RM11-1a, OD600, basal, 24 h (AID 1177); conditions: OD600, 24 h, higher = more signal, called active from +8 up or from −8 down;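 also: cultures grown under basal conditions with no added stressor; test concentration not given here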
[7] = E. coli acrAB mutant growth effects, primary screen, E. coli filamentation inducers, strain DRC39, OD650, 24 h (AID 1178); conditions: higher = more signal, called active from +8 up or from −8 down;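 also: growth measured as culture turbidity by optical density at 650 nm; test concentration not given here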
[8] = E. coli acrAB mutant growth effects, primary screen, E. coli filamentation inducers, strain DRC39, OD650, 48 h (AID 1179);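 also: screen aims at cell division blockers that make cells filament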; conditions: E. coli DRC39 delta-acrAB growth, higher = more signal, called active from +8 up or from −8 down
[9] = RPMI8226 myeloma cell viability, profiling panel, resazurin fluorescence, basal, 24 h, PK04 Diversity Set (AID 1180); conditions: higher = more signal;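 also: RPMI8826 multiple myeloma cell line at 5000 cells per well; test concentration not given here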
[10] = molecular target: E3 ubiquitin-protein ligase XIAP (Homo sapiens) (UniProt P98170); experiment: XIAP binders, primary screen, biophysical, small-molecule microarray, fluorescence 635 nm (AID 1181); conditions: small-molecule microarray binding, higher = more signal;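 also: score merges 667 nm emission and signal to noise over triplicate slides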
Chain of E3 ubiquitin-protein ligase XIAP (Homo sapiens) (P98170 whole entry, looked up): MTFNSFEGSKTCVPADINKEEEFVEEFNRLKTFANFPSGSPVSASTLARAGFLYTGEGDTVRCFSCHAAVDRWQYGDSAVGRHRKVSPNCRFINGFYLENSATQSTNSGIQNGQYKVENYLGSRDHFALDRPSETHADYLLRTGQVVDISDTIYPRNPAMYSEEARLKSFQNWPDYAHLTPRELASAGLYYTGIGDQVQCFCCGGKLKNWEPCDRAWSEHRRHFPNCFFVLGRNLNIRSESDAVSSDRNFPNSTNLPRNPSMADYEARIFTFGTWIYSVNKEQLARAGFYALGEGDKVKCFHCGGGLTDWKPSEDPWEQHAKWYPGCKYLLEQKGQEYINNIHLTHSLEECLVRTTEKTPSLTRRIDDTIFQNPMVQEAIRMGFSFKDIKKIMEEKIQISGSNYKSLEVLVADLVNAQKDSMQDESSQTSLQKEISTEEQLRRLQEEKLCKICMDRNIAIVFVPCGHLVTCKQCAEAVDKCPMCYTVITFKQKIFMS

C=C[C@@H](OC)[C@H](O)c1ccc(OCCO)cc1
z-score [1]: 0.242 and 0.884
z-score [2]: -5.46 (inactive) and -6.32 (inactive)
z-score [3]: -0.154 (inactive) and 0.883 (inactive)
composite z-score [4]: 0.358 (inactive) and -0.456 (inactive)
z-score [5]: 0.519 (inactive) and 1.64 (inactive)
z-score [6]: 0.526 (inactive) and -2.73 (inactive)
z-score [7]: 0.0235 (inactive) and 1.08 (inactive)
z-score [8]: 0.121 (inactive) and 1.48 (inactive)
z-score [9]: -0.121 and 1.36
composite z-score [10]: -0.19 and -0.102

C[C@@H]1CC[C@H]2C(=O)N3[C@@H](CC[C@@H](C)[C@@H]3c3ccc(-c4ccco4)cc3)C(=O)N2[C@H]1c1ccc(-c2ccco2)cc1
z-score [1]: -0.458 and 0.764
z-score [2]: 0.666 (inactive) and -1.56 (inactive)
z-score [3]: -0.316 (inactive) and 1.14 (inactive)
composite z-score [4]: -1.48 (inactive) and -7.32 (inactive)
z-score [5]: 0.143 (inactive)
z-score [6]: 0.43 (inactive) and -0.546 (inactive)
z-score [7]: 0.0111 (inactive) and 0.845 (inactive)
z-score [8]: -0.0533 (inactive) and 0.0395 (inactive)
z-score [9]: 0.136 and 1.2
composite z-score [10]: -0.0559 and 0.217

C[C@@]1([C@@H](NC(=O)Cc2ccccc2)c2ccc(-c3ccccc3)cc2)C[C@H]1C1CCCCC1
z-score [1]: -1.11 and 1.82 and -1
z-score [2]: 0.332 (inactive) and 0.351 (inactive) and 1.3 (inactive)
z-score [3]: -0.506 (inactive) and 1.03 (inactive) and -1.05 (inactive)
composite z-score [4]: -4.04 (inactive) and -0.594 (inactive) and -0.535 (inactive)
z-score [5]: 2.92 (inactive) and 1.4 (inactive) and 1.18 (inactive)
z-score [6]: 1.75 (inactive) and 0.465 (inactive) and 1.58 (inactive)
z-score [7]: -0.305 (inactive) and -0.278 (inactive) and -1.43 (inactive)
z-score [8]: -0.0393 (inactive) and -0.777 (inactive) and -0.74 (inactive)
z-score [9]: -3.36 and 2.84 and -1.47
composite z-score [10]: 0.102 and 0.0464 and -0.02

C[C@@H]1CC[C@H]2C(=O)NC[C@@H](O)CN2[C@H]1c1ccc(Br)cc1
z-score [1]: -0.278 and -0.27
z-score [2]: -0.228 (inactive) and -0.64 (inactive)
z-score [3]: -0.503 (inactive) and 0.138 (inactive)
composite z-score [4]: -0.679 (inactive) and 0.382 (inactive)
z-score [5]: 0.684 (inactive) and -0.27 (inactive)
z-score [6]: -0.154 (inactive) and 0.502 (inactive)
z-score [7]: 0.514 (inactive) and 0.669 (inactive)
z-score [8]: -0.882 (inactive) and 0.26 (inactive)
z-score [9]: -0.149 and 0.435
composite z-score [10]: -0.0238 and -0.102

Cc1cc2c(nc1C)CCCN2CC(C)ON=C[C@@H](C)[C@H](OCc1ccccc1)C(C)C (stereo not given in full)
z-score [1]: -0.524
z-score [2]: -0.0028 (inactive)
z-score [3]: -0.567 (inactive)
composite z-score [4]: 0.103 (inactive)
z-score [5]: -0.172 (inactive)
z-score [6]: 0.776 (inactive)
z-score [7]: -0.0901 (inactive)
z-score [8]: -0.549 (inactive)
z-score [9]: -0.394
composite z-score [10]: 0.0546

CCN1C(=O)[C@H]2[C@H]3[C@H](O)[C@H](O)CC(=NNC(=O)OCc4ccc(OC)cc4)[C@H]3CC[C@H]2C1=O
z-score [1]: -1.02
z-score [2]: 0.199 (inactive)
z-score [3]: -2.24 (inactive)
composite z-score [4]: -0.223 (inactive)
z-score [5]: -0.273 (inactive)
z-score [6]: 0.632 (inactive)
z-score [7]: -0.0482 (inactive)
z-score [8]: 0.559 (inactive)
z-score [9]: -1.38
composite z-score [10]: 0.0322

COc1ccc(COC(=O)NN=C2C[C@@H](O)[C@@H](O)[C@@H]3[C@@H]4C(=O)N(C(C)(C)C)C(=O)[C@@H]4CC[C@H]23)cc1
z-score [1]: -0.947
z-score [2]: -1.8 (inactive)
z-score [3]: -0.18 (inactive)
composite z-score [4]: -1.31 (inactive)
z-score [5]: 0.541 (inactive)
z-score [6]: -1.94 (inactive)
z-score [7]: -0.21 (inactive)
z-score [8]: 0.0442 (inactive)
z-score [9]: -0.571
composite z-score [10]: -0.0845

C=CCN(CCCC)C(=O)C1N(CCCCCCO)C(=O)C2C(C(=O)O)C3C=CC21O3 (stereo not given)
z-score [1]: 0.063 and -0.938
z-score [2]: 0.569 (inactive) and 0.411 (inactive)
z-score [3]: -0.76 (inactive) and -0.768 (inactive)
composite z-score [4]: -0.669 (inactive) and -0.0254 (inactive)
z-score [5]: 0.109 (inactive) and -0.388 (inactive)
z-score [6]: -0.751 (inactive) and -0.681 (inactive)
z-score [7]: 0.03 (inactive) and -0.0327 (inactive)
z-score [8]: -0.146 (inactive) and -0.105 (inactive)
z-score [9]: -0.704 and -0.992
composite z-score [10]: -0.124 and 0.18

C=CCN(CCCCC)C(=O)C1N(CCOCCO)C(=O)C2C(C(=O)O)C3C=CC21O3 (stereo not given)
z-score [1]: -0.541 and -0.785
z-score [2]: 0.709 (inactive) and 1.12 (inactive)
z-score [3]: -0.885 (inactive) and -1.41 (inactive)
composite z-score [4]: 1.39 (inactive) and -0.109 (inactive)
z-score [5]: -0.553 (inactive) and -0.469 (inactive)
z-score [6]: 0.892 (inactive) and 0.451 (inactive)
z-score [7]: -0.649 (inactive) and -0.537 (inactive)
z-score [8]: -0.496 (inactive) and -0.506 (inactive)
z-score [9]: -0.724 and -0.899
composite z-score [10]: -0.113 and -0.124

CCOC(=O)c1ccc(NC(=O)O[C@H]2[C@H](OC(=O)Nc3ccccc3)[C@@H](OC(=O)Nc3ccccc3)[C@@H](OC)O[C@@H]2CO)cc1
z-score [1]: -1.97 and -1.75
z-score [2]: 2.09 (inactive) and 0.61 (inactive)
z-score [3]: -2.14 (inactive) and -3.07 (inactive)
composite z-score [4]: 0.146 (inactive) and 0.755 (inactive)
z-score [5]: 1.94 (inactive) and 1.5 (inactive)
z-score [6]: 2.51 (inactive) and 2.87 (inactive)
z-score [7]: 0.028 (inactive) and 0.188 (inactive)
z-score [8]: -0.343 (inactive) and -0.714 (inactive)
z-score [9]: -1.82 and -1.87
composite z-score [10]: 0.39 and -0.146

CCN1C(=O)[C@H]2[C@H]3[C@H](O)[C@H](O)CC(=NOC[C@@H](O)COCc4ccco4)[C@@H]3CC[C@H]2C1=O
z-score [1]: -0.113 and -1.03
z-score [2]: 1.31 (inactive) and 0.252 (inactive)
z-score [3]: -0.413 (inactive) and -0.696 (inactive)
composite z-score [4]: 0.489 (inactive) and 0.529 (inactive)
z-score [5]: -0.601 (inactive) and -0.385 (inactive)
z-score [6]: 0.567 (inactive) and 0.24 (inactive)
z-score [7]: -0.357 (inactive) and -1.05 (inactive)
z-score [8]: -0.463 (inactive) and -0.657 (inactive)
z-score [9]: -0.575 and -0.287
composite z-score [10]: -0.0666 and -0.121

C=CC[C@@H](O)c1ccc(O)c(F)c1
z-score [1]: -0.0101 and 0.942
z-score [2]: -0.898 (inactive) and -2.97 (inactive)
z-score [3]: -0.87 (inactive) and 1.56 (inactive)
composite z-score [4]: 0.672 (inactive) and -0.585 (inactive)
z-score [5]: 0.671 (inactive)
z-score [6]: 0.912 (inactive) and -1.83 (inactive)
z-score [7]: -0.046 (inactive) and 1.79 (inactive)
z-score [8]: -0.248 (inactive) and 1.06 (inactive)
z-score [9]: -0.511 and 0.864
composite z-score [10]: -0.0884 and -0.042

CC(C)=NOCc1ccc(-c2cn([C@@H]3COC[C@H]3O)nn2)cc1
z-score [1]: -0.203
z-score [2]: 0.313 (inactive)
z-score [3]: 0.0429 (inactive)
composite z-score [4]: -0.478 (inactive)
z-score [5]: -0.0691 (inactive)
z-score [6]: -0.0292 (inactive)
z-score [7]: 0.114 (inactive)
z-score [8]: -0.0038 (inactive)
z-score [9]: 0.106
composite z-score [10]: 0.0049

COC(=O)CC=C[C@@H](C)[C@@H](CO)NS(=O)(=O)c1ccc(C)cc1
z-score [1]: 0.553 and -0.369
z-score [2]: 0.909 (inactive) and -1.39 (inactive)
z-score [3]: 0.0323 (inactive) and -0.548 (inactive)
composite z-score [4]: 0.581 (inactive) and -0.0189 (inactive)
z-score [5]: 0.013 (inactive) and 0.204 (inactive)
z-score [6]: -0.214 (inactive) and -0.162 (inactive)
z-score [7]: -0.0056 (inactive) and 0.413 (inactive)
z-score [8]: -0.214 (inactive) and 0.297 (inactive)
z-score [9]: 0.519 and -0.314
composite z-score [10]: -0.275 and 0.0656

C=C[C@H](C)[C@@H](O)c1ccc(OCCO)cc1
z-score [1]: 0.0272 and -0.227
z-score [2]: -1.41 (inactive) and -2.08 (inactive)
z-score [3]: -0.246 (inactive) and -0.5 (inactive)
composite z-score [4]: 0.14 (inactive) and -0.263 (inactive)
z-score [5]: 0.684 (inactive) and 0.486 (inactive)
z-score [6]: -0.371 (inactive) and 0.526 (inactive)
z-score [7]: -0.748 (inactive) and 0.371 (inactive)
z-score [8]: -0.902 (inactive) and 0.418 (inactive)
z-score [9]: 0.0577 and -0.603
composite z-score [10]: 0.074 and 0.18

C=C[C@H](OC)[C@@H](O)c1ccc(O)c(F)c1
z-score [1]: -0.463 and 0.413
z-score [2]: -2.28 (inactive) and -3.3 (inactive)
z-score [3]: -0.74 (inactive) and 0.169 (inactive)
composite z-score [4]: -0.697 (inactive) and -0.991 (inactive)
z-score [5]: 0.614 (inactive) and 0.45 (inactive)
z-score [6]: -0.684 (inactive) and -0.0772 (inactive)
z-score [7]: 0.136 (inactive) and 1.2 (inactive)
z-score [8]: 0.0056 (inactive) and 1 (inactive)
z-score [9]: -0.792 and 0.496
composite z-score [10]: -0.283 and -0.107

CC(C)=NO[C@@H](C)c1cc(-c2c(C)cc(C)cc2C)no1
z-score [1]: -0.18
z-score [2]: -2.48 (inactive)
z-score [3]: 0.672 (inactive)
composite z-score [4]: -2.98 (inactive)
z-score [5]: 0.499 (inactive)
z-score [6]: -0.395 (inactive)
z-score [7]: -0.328 (inactive)
z-score [8]: -2.9 (inactive)
z-score [9]: 0.0684
composite z-score [10]: 0.0251

CCOC(=O)[C@H](CC(C)C)NC(=O)CCC1CC(OC(=O)NCc2cccc3ccccc23)CC2(CCCC(COC(=O)NCc3ccccc3)O2)O1 (stereo not given in full)
z-score [1]: 0.928
z-score [2]: -1.76 (inactive)
z-score [3]: 1.06 (inactive)
composite z-score [4]: -0.621 (inactive)
z-score [5]: -0.0326 (inactive)
z-score [6]: -0.527 (inactive)
z-score [7]: -0.482 (inactive)
z-score [8]: -0.102 (inactive)
z-score [9]: 0.588
composite z-score [10]: -0.125
